# Assay results taken from PubChem BioAssay AID588405 (Sanford-Burnham Center for Chemical Genomics, 2011).
# The campaign covered roughly 360,000 compounds. About 6,200 (1.7%) were called active.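 Rule for the calls: active = inhibition of at least 50% at 20 µM; inactive = the rest.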 Shown is part of a subset that was picked to be rich in actives.
# Experiment: inhibition of PEG-3 promoter activity – cell-based, HeLa, luciferase luminescence, primary screen (AID 588405)
# Conditions: HeLa PEG-Prom luciferase reporter, overnight, at 20 µM, active compounds read high
row,SMILES,inhibition
1,Cc1ccc2c(C(=O)CN3CCCC3)c(C)[nH]c2c1,7.2% (inactive)
2,O=C(Nc1ncccc1O)c1ccc(C(=O)c2ccccc2)cc1,-204% (inactive)
3,CCCNC(=O)N1CCN(C(=O)NCCC)CC1,7.21% (inactive)
4,CC(NCC(=O)Nc1ccccc1C(=O)NC1CC1)c1ccccc1Cl (centres undefined),6.43% (inactive)
5,Cc1ccc(NC(=O)N2CCC(C(=O)NCc3ccc(F)cc3)CC2)cc1,6.32% (inactive)
6,CS(=O)(=O)N(CC(=O)N1CCCC1)Cc1ccccc1,3.29% (inactive)
7,O=CNc1cc(-c2ccc(C(=O)N3CCOCC3)cc2)cn2c(-c3ccc(F)cc3)cnc12,38.7% (inactive)
8,Cc1c(-c2ccccc2)n[nH]c1C(=O)N=Nc1c(O)[nH]c2ccccc12,-126% (inactive)
9,CCn1c(=O)c(=O)[nH]c2c(=O)oc3ccc(S(=O)(=O)Nc4ccc(OC)cc4)cc3c21,-5.21% (inactive)
10,Cc1ccc(C)c(NC(CC(=O)c2ccccc2)C(=O)OCC(=O)c2cccs2)c1 (centres undefined),-74.6% (inactive)
11,O=C(/C=C/c1ccc(Cl)c([N+](=O)[O-])c1)c1ccc(O)cc1,104% (active)
12,CCCC(=O)N1CCC1(C)C(=O)NS(=O)(=O)c1ccc(Cl)cc1 (centres undefined),3.54% (inactive)
13,Cn1c(=O)c2c(-c3cccc(Br)c3)c(C#N)c(N)nc2n(C)c1=O,7.56% (inactive)
14,CCc1nc2c(OCCOc3ccccc3)cccn2c1N(C)C(=O)c1cccs1,30.3% (inactive)
15,CCN1CCCC1CNC(=O)c1cc2cc(OC)c(OC)cc2[nH]1 (centres undefined),18% (inactive)
16,Cc1ccc(C)c(N2CCN(C(=O)CCCCCn3c(=S)[nH]c4ccc(N5CCOCC5)cc4c3=O)CC2)c1,92.5% (active)
17,CNC(=O)c1[nH]cnc1C(=O)N[C@@H](CC(C)C)C(=O)OCc1ccccc1,4.89% (inactive)
18,Cc1cccc(N=Nc2c(O)[nH]c3ccc(F)cc23)c1,-236% (inactive)
19,O=C(Nc1ccc(F)cc1)C1CCCN(S(=O)(=O)c2ccc(-n3cnnn3)cc2)C1 (centres undefined),24.8% (inactive)
20,CC1(C(=O)NCc2ccco2)Cc2c(-c3ccc4c(c3)OCO4)ccnc2O1 (centres undefined),7.44% (inactive)
21,O=C1/C(=C\c2ccc(O)cc2)CCC1CNc1ccc(Cl)cc1 (centres undefined),93.8% (active)
22,CCOc1ccc(N2CC(C(=O)N/N=C/c3sccc3C)CC2=O)cc1 (centres undefined),13.4% (inactive)
23,CCCCC(=O)N(C)c1c(CC)nc2c(OCc3ccc(Cl)cc3Cl)cccn12,39% (inactive)

row,SMILES,inhibition
1,CCOc1cc2[nH]c(=S)n(Cc3ccc(C(=O)NCCOC)cc3)c(=O)c2cc1OCC,9.27% (inactive)
2,COc1cc(C(C(=O)NC2CCCC2)N(Cc2ccccc2)C(=O)c2snc(C(N)=O)c2N)ccc1O (centres undefined),-1.6% (inactive)
3,O=[N+]([O-])c1c(NCCO)cc(Sc2nc3ccccc3s2)c2nonc12,102% (active)
4,CN(Cc1ccc(F)cc1)C(=O)CN1C(=O)c2ccccc2S1(=O)=O,1.25% (inactive)
5,O=C(NC(c1ccc(-c2ccccc2)cc1)c1cnccn1)C1CCN(CCOc2ccc(Cl)cc2Cl)CC1 (centres undefined),37.4% (inactive)
6,S=C(NN=Cc1ccccn1)Nc1ccccn1,-79.6% (inactive)
7,CN(CC(=O)Nc1ccc(Cl)c(C(F)(F)F)c1)C(=O)CCC(=O)c1ccccc1,12.6% (inactive)
8,CCOc1ccc2[nH]c(=S)sc2c1,-57% (inactive)
9,CC(NC(=O)Nc1ccccc1)C(c1cccs1)N1CCN(c2ccccc2)CC1 (centres undefined),66.2% (active)
10,COc1ccc(NC(=O)c2sc(=O)n(Cc3ccc(S(=O)(=O)N(C)C)cc3)c2C)cc1,2.16% (inactive)
11,CCn1c(SCC(=O)Nc2ccc(C)cc2)nc2nc3c(cc2c1=O)CCCC3,10.5% (inactive)
12,COc1ccccc1-n1c(SCC(=O)Nc2cccc(C(=O)O)c2)nnc1-c1ccccc1O,-4.09% (inactive)
13,COC(=O)c1cc(NC(=O)Cc2ccccc2[N+](=O)[O-])ccc1Cl,-2.09% (inactive)
14,Cc1ccc(S(=O)(=O)N(C)C)cc1NC(=O)c1ccc(-n2cncn2)c([N+](=O)[O-])c1,6.01% (inactive)
15,COc1ccccc1-n1nnnc1SCC(=O)NC(=O)Cc1ccccc1,3.09% (inactive)
16,CN(C)CCNC(=O)c1cccc(-c2cnc3c(NC=O)cc(-c4cccc(C(F)(F)F)c4)cn23)c1,98.7% (active)
17,O=C(c1ccc(F)cc1)n1c(=S)nc2ccccn21,-101% (inactive)
18,Nc1nc(NC(=O)/C=C/c2ccccc2)nn1-c1ccccc1,-6.78% (inactive)
19,CC(C)OC(=O)c1ccc(NCc2cc(O)ccc2O)cc1Cl,64% (active)
20,COc1ccccc1Nc1ncnc2c1oc1ccccc12,-388% (inactive)
21,CC(=O)c1cccc(-c2cnc3c(NC=O)cc(-c4cccc(C(=O)N(C)C)c4)cn23)c1,33.8% (inactive)
22,CCCNC(=O)c1cc(C2CCCCN2S(=O)(=O)c2cn(C)cn2)on1 (centres undefined),-3.04% (inactive)
23,CN1OC[C@@H]2CN(S(=O)(=O)c3cccc(C(F)(F)F)c3)[C@H](c3ccc(-c4cc5ccccc5o4)cc3)C[C@@H]21,68.8% (active)

row,SMILES,inhibition
1,O=C(Cc1ccc(NC(=O)C2CCCN(C(=O)CCc3ccccc3)C2)cc1)Nc1ccc(C(=O)N2CCOCC2)cc1 (centres undefined),-12.9% (inactive)
2,O=C(Nc1ccc(OCCO)cc1)c1csc([C@H]2C[C@H](O)[C@@H](CO)O2)n1,14.9% (inactive)
3,COc1ccc(-c2nnc(SC(=O)N3c4ccccc4Sc4ccccc43)o2)cc1,51.3% (active)
4,CCOC(=O)C1=C(C)N(C[C@@H]2CC[C@@H](Cc3ccc(-c4ccccc4)cc3)O2)C(=O)NC1c1ccc([N+](=O)[O-])cc1 (some centres undefined),15.2% (inactive)
5,CC1(C(=O)NS(=O)(=O)c2cccc(OC(F)F)c2)CCN1C(=O)COc1ccc(Cl)cc1 (centres undefined),-1.93% (inactive)
6,CCNC(=O)C1(C)CCCN1C(=O)c1ccc(N(C)C)cc1 (centres undefined),-3.48% (inactive)
7,Nc1nc2c(ncn2[C@@H]2O[C@H](CNCc3ccc(OCCCN4CCOCC4)cc3)[C@@H](O)[C@H]2O)c(=O)[nH]1,-2.38% (inactive)
8,COc1ccc(NC(=O)C(C)SCc2ccccc2)cc1 (centres undefined),-27.6% (inactive)
9,CCc1nc2c(OCC(N)=O)cccn2c1N(C)C(=O)c1ccc(OC)cc1,-3.72% (inactive)
10,O=C(/C(=C/c1cccc(Cl)c1)c1nc2ccccc2[nH]1)c1ccccc1,109% (active)
11,CC1(Oc2ccc(Cl)cc2)CCN(Cc2csc3ccccc23)C1 (centres undefined),-17.9% (inactive)
12,CCOC(=O)C(=Cc1ccccc1OC)C(=O)OCC,33.3% (inactive)
13,Cc1cccc(C)c1NC(=O)CN1CCN(c2ccc(F)cc2)CC1,5.77% (inactive)
14,COc1cccc2sc(N(CCCN(C)C)C(=O)C(c3ccccc3)c3ccccc3)nc12,99.4% (active)
15,OC[C@@H]1CN(Cc2ccc(F)cc2)C[C@H](n2cnc3c(NC4CCCC4)ncnc32)O1,12.2% (inactive)
16,CCCOc1ccc(Cl)cc1Nc1nc(NCCO)nc(N2CCCC2)n1,9.9% (inactive)
17,O=C(Nc1nnc([C@H]2C[C@H](O)[C@@H](CO)O2)s1)c1cccc(Cl)c1,-8.3% (inactive)
18,Cc1cccc(-c2cnc(C(O)c3ccc4ccccc4c3)[nH]2)c1 (centres undefined),5.95% (inactive)
19,CC(=O)Nc1cncc(-c2ccccc2CO)n1,7.63% (inactive)
20,OC(c1ccccc1)c1nc(/C=C/c2ccc(C(F)(F)F)cc2)cs1 (centres undefined),3.42% (inactive)
21,COc1ccc2c(c1)c(=Cc1ccc(N(C)C)cc1)c1cc(-c3ccccc3)[n+](C)n12,104% (active)
22,COc1cc2[nH]c(=S)n(Cc3ccc(F)cc3)c(=O)c2cc1OC,13.7% (inactive)
23,CCCCNC(=O)C(C)N(CCN(C)C)C(=O)CCCN1C(=O)NC(c2ccc(Cl)cc2)C(C(=O)OCc2ccccc2)=C1C (centres undefined),92.9% (active)

row,SMILES,inhibition
1,O=[N+]([O-])c1ccc(C=Nc2ccc(Cl)cc2Cl)s1,47.5% (inactive)
2,CC1CCCCC1NC(=O)/C(C#N)=C/C=C/c1ccccc1[N+](=O)[O-] (centres undefined),111% (active)
3,COc1ccc(N2C(=O)CCC(C(=O)Nc3ccccn3)C2c2ccc(OC)c(OC)c2)cc1 (centres undefined),12.5% (inactive)
4,CC(=O)Nc1cccc(Nc2ccc(C#N)cc2)c1,-24.3% (inactive)
5,Cc1ccc(S(=O)(=O)CCC(=O)Nc2nnc(CC(C)C)s2)cc1,10.6% (inactive)
6,CN(CCO)c1ccc(/C=N/Nc2nncc3ccccc23)cc1,63.9% (active)
7,NC(N)=N/N=C/c1ccc(OCc2ccc(Cl)cc2Cl)cc1,99.3% (active)
8,CCOC(=O)C1=CC[C@@H](c2ccccc2)N(S(=O)(=O)c2ccc(C)cc2)[C@H]1c1ccc(CC)cc1,13% (inactive)
9,COc1ccc(OCC(O)CN(C)C(=O)C(C)Oc2ccccc2)cc1 (centres undefined),9.53% (inactive)
10,CC1(C(=O)NS(=O)(=O)Cc2cccc(Cl)c2)CCN1C(=O)Cc1ccc(Cl)cc1Cl (centres undefined),-1.37% (inactive)
11,Cc1ccccc1CN1C(=O)c2ccccc2Sc2ccc(C(=O)NCCCN3CCOCC3)cc21,26.3% (inactive)
12,CCOC(=O)CNC(=O)/C(=C\c1ccc(F)cc1)NC(=O)c1ccccc1,10.4% (inactive)
13,COc1cc(NS(=O)(=O)c2ccc3ccccc3c2)c2ncccc2c1,54.5% (active)
14,O=C1Oc2ccccc2C(=O)/C1=C/c1ccccc1O,69.8% (active)
15,COc1cc(OC)cc(-c2sc3ccc(OC)cc3c2-c2ccc3cc[nH]c3c2)c1,2.15% (inactive)
16,CCOc1cc(-c2conc2N)cc(OCC)c1OCC,10.1% (inactive)
17,CC(C)CN1CCC1(C)C(=O)Nc1ccc(OC(F)F)cc1 (centres undefined),3.35% (inactive)
18,CC(C)c1cc(C(=O)NC2CCCCCC2)c2ccccc2n1,-6.57% (inactive)
19,CCc1nc2ccc(C(=O)N3CCN(S(=O)(=O)CC)CC3)cn2c1N(C=O)CCC(C)C,-6.03% (inactive)
20,O=c1c2cc(Br)ccc2nc(-c2cccc(Cl)c2)n1O,31.2% (inactive)
